Experimental data reported in PubChem BioAssay (NCATS).
Inconclusive results are not listed. Values without a mark were called inactive. Activity calls are given as the source filed them. The call rests on the fitted dose curve; in most records, active means well fitted inhibition curve with a large enough effect; inconclusive means small, poorly fitted or top-dose-only effect; inactive means flat fitted curve, though single readings scatter.

These compounds were tested against Ubiquitin carboxyl-terminal hydrolase 1 (Homo sapiens) (UniProt O94782) (assay: Inhibitors of USP1/UAF1: Pilot qHTS (AID 504865; further: nearly all actives have a fitted effect of over 35% in size;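 on activity change, negative = inhibition: rhodamine fluorescence freed from ubiquitin-rhodamine substrate followed over time; top concentration of the series differs between compounds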)). Conditions: purified USP1/UAF1, Ub-rhodamine cleavage fluorescence; series mostly up to 114 µM; activity change, negative = inhibition: at the top concentration.
In short: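 1nM USP1/UAF1 + cpd, 15 min RT; start w/ Ub-Rho 150nM final; kinetic FL 480/540 nm, 6 reads q60 s. Buffer 50mM HEPES pH 7.8, 0.5mM EDTA, 1mM TCEP, 0.01% Tween-20, 0.1 mg/ml BSA.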
On the % scale 0 is the no-effect control and ±100 the full control effect; potency means the concentration at half of the fitted maximal effect.

Ubiquitin carboxyl-terminal hydrolase 1 (Homo sapiens), sequence (O94782 whole entry, looked up): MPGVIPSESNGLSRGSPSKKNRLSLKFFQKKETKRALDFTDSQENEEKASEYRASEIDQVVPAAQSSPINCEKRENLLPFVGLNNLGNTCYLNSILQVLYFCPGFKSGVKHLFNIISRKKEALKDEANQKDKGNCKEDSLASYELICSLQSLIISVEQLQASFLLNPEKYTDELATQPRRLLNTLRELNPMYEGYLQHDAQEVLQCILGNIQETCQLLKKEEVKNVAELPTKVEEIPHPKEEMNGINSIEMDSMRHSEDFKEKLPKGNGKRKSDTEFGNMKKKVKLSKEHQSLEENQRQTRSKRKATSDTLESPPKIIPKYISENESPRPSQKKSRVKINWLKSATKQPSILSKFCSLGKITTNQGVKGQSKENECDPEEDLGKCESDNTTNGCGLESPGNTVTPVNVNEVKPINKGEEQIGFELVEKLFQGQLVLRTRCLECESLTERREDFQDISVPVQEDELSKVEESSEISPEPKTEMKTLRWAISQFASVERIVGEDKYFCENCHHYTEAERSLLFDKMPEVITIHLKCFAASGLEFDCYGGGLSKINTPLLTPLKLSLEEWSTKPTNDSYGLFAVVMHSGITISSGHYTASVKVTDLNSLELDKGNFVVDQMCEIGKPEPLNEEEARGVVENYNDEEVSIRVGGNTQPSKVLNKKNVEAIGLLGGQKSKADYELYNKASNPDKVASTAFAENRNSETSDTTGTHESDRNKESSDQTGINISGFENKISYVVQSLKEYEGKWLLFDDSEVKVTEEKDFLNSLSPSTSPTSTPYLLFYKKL

Row | Structure (SMILES) | activity change, negative = inhibition [%] | Potency
1 | CN(N=O)C(=O)N[C@H]1C(O)C(O)C(CO)O[C@@H]1O (stereo not given in full) | -9.39 | –
2 | Nc1nc(=O)n(C2OC(CO)C(O)C2O)cc1Cl (stereo not given) | -6.36 | –
3 | Cn1c(=O)[nH]c(=O)c2[nH]cnc21 | 1.47 | –
4 | Nc1ncnc2c1[nH]c(=O)n2C1CC(O)C(CO)O1 (stereo not given) | -6.29 | –
5 | Nc1nc2c(ncn2C2CC(O)C(CO)O2)c(=O)[nH]1 (stereo not given) | 2.1 | –
6 | O=c1c(-c2ccc(O)cc2)coc2c(C3OC(CO)C(O)C(O)C3O)c(O)ccc12 (stereo not given) | -6.31 | –
7 | CC1(C)CC[C@]2(C(=O)O)CC[C@@]3(C)C(=CCC4[C@@]5(C)CCC(O)C(C)(C)C5CC[C@@]43C)C2C1 (stereo not given in full) | -9.82 | –
8 | CSCCC(N)C(=O)NC(CC(C)C)C(=O)NC(Cc1ccccc1)C(=O)O (stereo not given) | -4.7 | –
9 | C=C1C(=O)C23C(O)C1CCC2[C@]12COC3(O)C(O)C1C(C)(C)CC[C@H]2O (stereo not given in full) | -3.26 | –
10 | CC(=O)OC1CC2C(C)(C)C(=O)CC[C@]2(C)C2CC[C@]3(C)C(=CC(=O)OC3c3ccoc3)[C@]12C (stereo not given in full) | -13.2 | –
11 | Cc1cc(O)c(C)c(O)c1C(=O)O | -12.3 | –
12 | COc1ccc(-c2cc(=O)c3c(OC(C)=O)cc(OC(C)=O)cc3o2)cc1 | -12.5 | –
13 | CCC1OC(=O)C(C)[C@@H](O[C@H]2C[C@@](C)(OC)C(O)C(C)O2)C(C)[C@@H](O[C@@H]2OC(C)CC(N(C)C)C2O)[C@@](C)(O)CC(C)C2NC(COCCOC)O[C@H](C2C)[C@@]1(C)O (stereo not given in full) | -7.72 | –
14 | CC(=O)OC1CC[C@@]2(C)C3CC[C@@]4(C)C(CC5O[C@@]6(CCC(C)CO6)C(C)C54)C3CC[C@@H]2C1 (stereo not given in full) | -2.47 | –
15 | O=C(O)C(S)[C@@H](S)C(=O)O (stereo not given in full) | 7.51 | –
16 | CC1CCC2C(C)(C)C3CC12CC[C@]3(C)O (stereo not given in full) | -13.2 | –
17 | O=C1OC(C(O)CO)C(O)=C1O (stereo not given) | -14.5 | –
18 | CC1c2cccc(O)c2C(O)=C2C(=O)[C@]3(O)C(O)=C(C(N)=O)C(=O)C(N(C)C)C3C(O)C21 (stereo not given in full) | -12.7 | –
19 | COc1c2ccoc2c(OC)c2oc(=O)ccc12 | -8.25 | –
20 | CO[C@@]1(NC(=O)Cc2cccs2)C(=O)N2C(C(=O)O)=C(COC(N)=O)CSC21 (stereo not given in full) | -13.6 | –

Row | Structure (SMILES) | activity change, negative = inhibition [%] | Potency
21 | O=C(O)/C=C/C=C/c1ccccc1 | -4.22 | –
22 | OCC(O)C(O)C(O)C(O)C(O)CO (stereo not given) | -6.06 | –
23 | C=C1CCC2C(CC2(C)C)C(=O)CCC1O (stereo not given) | -5.06 | –
24 | C[C@]12CCC(=O)C=C1CCC1C2C(O)C[C@]2(C)C1CC[C@]2(O)C(=O)COC(=O)CCC(=O)O (stereo not given in full) | -2.38 | –
25 | CC(=O)c1ccc[nH]1 | 0.434 | –
26 | O=C(O)c1cc2ccccc2[nH]1 | -8.91 | –
27 | CC1C(NC(=O)/C(=N/OC(C)(C)C(=O)O)c2csc(N)n2)C(=O)N1S(=O)(=O)O (stereo not given) | -5.48 | –
28 | COc1ccc2cc1Oc1ccc(cc1)CC1c3cc(c(OC)cc3CCN1C)Oc1c(OC)c(OC)cc3c1C(C2)N(C)CC3 (stereo not given) | -10.4 | –
29 | CC1CC[C@@]23CCC4(C)[C@@]5(C)CCC6C(C)(C)C(=O)CC[C@@]6(C)C5C=C[C@@]4(OC2=O)C3C1C (stereo not given in full) | -8.8 | –
30 | COc1cc(C(C)=O)cc(OC)c1O | -8.67 | –
31 | COc1cc(OC)c2c(=O)c(-c3ccccc3)coc2c1 | -4.09 | –
32 | CC1O[C@@H](O[C@@H]2C(O)C[C@H](O[C@@H]3C(O)C[C@@H](OC4CC[C@@]5(C)C6CC[C@]7(C)C(C8=CC(=O)OC8)CC[C@@]7(O)C6CC[C@@H]5C4)OC3C)OC2C)CC(O)[C@H]1O (stereo not given in full) | -8.67 | –
33 | NC(N)=N/N=C\c1c(Cl)cccc1Cl | -2.08 | –
34 | CC(=O)OCC(=O)[C@@]1(O)CCC2C3CCC4=CC(=O)CC[C@]4(C)C3C(=O)C[C@]21C (stereo not given in full) | 1.04 | –
35 | O=c1[nH]cnc2c1ncn2C1CC(O)C(CO)O1 (stereo not given) | -11.5 | –
36 | O[N+]1=CC=CCC1=S.On1ccccc1=S.[Zn] | -6.44 | –
37 | COc1c2ccoc2cc2oc(C)cc(=O)c12 | -3.8 | –
38 | Cc1onc(-c2c(Cl)cccc2Cl)c1C(=O)NC1C(=O)N2C1SC(C)(C)C2C(=O)O (stereo not given) | -5.01 | –
39 | C=C1c2cccc(O)c2C(O)=C2C(=O)[C@]3(O)C(O)=C(C(N)=O)C(=O)C(N(C)C)C3C(O)C12 (stereo not given in full) | – | 39.8 µM (active)
40 | CC(CCC(=O)O)C1CCC2C3C(=O)CC4CC(=O)CC[C@@]4(C)C3CC(=O)[C@]12C (stereo not given in full) | -4.11 | –
